Measured values as given in PubChem BioAssay AID2071 (Sanford-Burnham Center for Chemical Genomics, 2009).
Screen size: about 280,000 compounds; about 1,700 (0.61%) were called active. No stated cut-off is given here; in the data, active means inhibition mostly above about 24% (no sharp cut-off); inactive means mostly below about 32%. The sample as a whole holds a higher share of actives than the screen did.

Assay: NALP1 inflammasome inhibitors in reconstituted yeast, colorimetric, S. cerevisiae, triplicate retest (AID 2071)
Details: S. cerevisiae NALP1/ASC/caspase-1 growth, X-gal OD620, 72 h, stronger effect = higher value

COC(=O)c1ccc2c(C(C)(C)O)c(C(C)(C)O)[nH]c2c1
inhibition (at 10 µM unless noted): 2.7% (inactive)

O=C(Nc1cccc(Cl)c1Cl)c1ccccc1NC(=O)C1CC=CCC1C(=O)O (stereo not given)
inhibition (at 10 µM unless noted): 11% (inactive)

CCCN1C2CCCC1CC(NC(=O)NC13CC4CC(CC(C4)C1)C3)C2 (stereo not given)
inhibition (at 10 µM unless noted): 13.5% (inactive)

COc1cccc(C(C(=O)NC2CCCC2)N(C(=O)c2ccco2)c2cccc(C(C)=O)c2)c1OC (stereo not given)
inhibition (at 10 µM unless noted): 24.9% (inactive)

CCCn1c(CCNc2nc(-c3ccc(OC)cc3)cs2)nc2ccccc21
inhibition (at 10 µM unless noted): -2.4% (inactive)

O=C(Cc1ccc(F)cc1)NC1CCCC1
inhibition (at 10 µM unless noted): 9.3% (inactive)

O=C(CSc1ncnc2c1nnn2Cc1ccc(F)cc1)NC1CCCC1
inhibition (at 10 µM unless noted): 23.4% (active)

O=C(CSc1ncnc2c1oc1ccccc12)NC1CCCC1
inhibition (at 10 µM unless noted): 15.8% (inactive)

COc1ccc(-c2cc(C(=O)N(C)Cc3ccc(OC)c(OC)c3OC)c3ccccc3n2)cc1OC
inhibition (at 10 µM unless noted): 19% (inactive)

Cc1nnc(NC2=NCCCCC2)o1
inhibition (at 10 µM unless noted): 37.9% (active)

Cn1cccc1C(=O)N1CCc2ccccc2C1
inhibition (at 10 µM unless noted): 19.1% (inactive)

CCC(C)c1ccc(NC(=S)N2CCCC2)cc1 (stereo not given)
inhibition (at 10 µM unless noted): -2.6% (inactive)

COc1ccc(C(=O)/C=C/c2ccc(-c3ccccc3)cc2)cc1CSCC(=O)O
inhibition (at 10 µM unless noted): 3% (inactive)

COc1cc(/C=N/O)ccc1OCc1ccc([N+](=O)[O-])cc1
inhibition (at 10 µM unless noted): 12.2% (inactive)

COC(=O)c1ccc(COc2ccc(/C=C/C(=O)c3ccc(OC)c(CSCC(=O)O)c3)cc2OC)cc1
inhibition (at 10 µM unless noted): 34.2% (active)

CC(=O)Nc1ccc(N2C(=O)CC(Sc3nccc(C)n3)C2=O)cc1 (stereo not given)
inhibition (at 10 µM unless noted): -0.3% (inactive)

Cn1c(NC(=O)c2ccccc2)nc2ccccc21
inhibition (at 10 µM unless noted): 7.4% (inactive)

CCc1ccc(S(=O)(=O)N/N=C\c2ccc([N+](=O)[O-])o2)cc1
inhibition (at 10 µM unless noted): 9.4% (inactive)

Cc1ccc(C(C[N+](=O)[O-])c2c(C)cc3ccccn23)cc1 (stereo not given)
inhibition (at 10 µM unless noted): 98.9% (active)

Cc1cc2ccccn2c1C(=O)c1cccc(F)c1
inhibition (at 10 µM unless noted): 17.6% (inactive)

CCC1=Nc2cc(C(=O)NCCCN3CCOCC3)ccc2Sc2ccc(Br)cc21
inhibition (at 10 µM unless noted): 7.2% (inactive)

CCc1ccc(CN(C)C(=O)C2CCC(=O)N(Cc3cccc(OC)c3)C2)nc1 (stereo not given)
inhibition (at 10 µM unless noted): 9.6% (inactive)

Cc1oc2cc3oc(=O)ccc3cc2c1C
inhibition (at 10 µM unless noted): 8.6% (inactive)

CN(C)CCCN(C(=O)COc1ccccc1)c1nc2c(Cl)cccc2s1
inhibition (at 10 µM unless noted): 3.9% (inactive)

Cc1cccc2sc(N(CCCN(C)C)C(=O)CCS(=O)(=O)c3ccccc3)nc12
inhibition (at 10 µM): 78.1% (active) | inhibition (triplicate retest, at 20 µM): 99.3%

COc1cccc2sc(N(CCCN(C)C)C(=O)CCS(=O)(=O)c3ccccc3)nc12
inhibition (at 10 µM unless noted): 14.3% (inactive)

CC(C)CCNC(=O)c1ccc2c(Cl)c3c(nc2c1)CCC3
inhibition (at 10 µM unless noted): 16.8% (inactive)

Cc1ccc(N(Cc2cc(=O)[nH]c3ccccc23)C(=O)CCl)cc1
inhibition (at 10 µM unless noted): 17.4% (inactive)

O=C(CC(O)(C(F)(F)F)C(F)(F)F)Nc1ccc(Cl)c(Cl)c1
inhibition (at 10 µM): 78.5% (active) | inhibition (triplicate retest, at 20 µM): 110%

Cc1ccc(NC(=O)C/C(N)=N/O)cc1Cl
inhibition (at 10 µM unless noted): -8.9% (inactive)

O=C(CC(=O)Nc1ccc(Cl)c(Cl)c1)N/N=C/c1ccc(O)cc1
inhibition (at 10 µM unless noted): 21.7% (inactive)

COc1ccc(C(=O)C2CCCN(C(=O)c3cc(C)on3)C2)cc1F (stereo not given)
inhibition (at 10 µM unless noted): 4% (inactive)

Cc1ccc(/C=N/NC(=O)c2cc3ccccc3cc2O)o1
inhibition (at 10 µM unless noted): -11.5% (inactive)

CC(=O)N(C)c1ccc(NC(=O)Nc2cccc3ccccc23)cc1
inhibition (at 10 µM unless noted): 15.8% (inactive)

CCOc1cc(/C=C/c2nc3ccccc3c(=O)[nH]2)cc(Br)c1OC
inhibition (at 10 µM unless noted): 8.1% (inactive)

O=C(c1ccc(CN2CCOCC2)cc1)N1CCN(c2ccccc2F)CC1
inhibition (at 10 µM unless noted): 6.8% (inactive)

O=C(c1cccc2ccccc12)N1CCN(c2ccccc2F)CC1
inhibition (at 10 µM unless noted): 41.1% (active)

COc1ccc2oc(=O)c(C(=O)N3CCN(c4ccccc4F)CC3)cc2c1
inhibition (at 10 µM unless noted): 0.6% (inactive)

COc1ccccc1CNC(=O)[C@@H]1CCCN1C(=O)[C@@H]1Cc2ccccc2CN1C(=O)OC(C)(C)C
inhibition (at 10 µM unless noted): -18.4% (inactive)

COc1ccc(NS(=O)(=O)c2ccc(NC(C)=O)cc2)cc1OC
inhibition (at 10 µM unless noted): 26.3% (inactive)

COc1ccc(NC(=S)SC)cc1OC
inhibition (at 10 µM): 73.8% (active) | inhibition (triplicate retest, at 20 µM): 94.6%

COc1ccc(NC(=O)CNC(=O)Cc2ccccc2)cc1OC
inhibition (at 10 µM unless noted): -89.6% (inactive)

Cc1cc(NC(=O)CCN2CCN(Cc3ccccc3)CC2)ccc1Br
inhibition (at 10 µM unless noted): 16.7% (inactive)

CN(CCO)c1ccc(/C=N/Nc2nncc3ccccc23)cc1
inhibition (at 10 µM unless noted): 3.8% (inactive)

O=C(O)C(NS(=O)(=O)c1cccc2nsnc12)c1ccccc1 (stereo not given)
inhibition (at 10 µM unless noted): 15.5% (inactive)

O=C(C(NS(=O)(=O)c1cccc2nsnc12)c1ccccc1)N1CCN(c2ccccc2)CC1 (stereo not given)
inhibition (at 10 µM unless noted): 34.4% (active)

O=C(C(NS(=O)(=O)c1cccc2nsnc12)c1ccccc1)N1CCN(c2ccccn2)CC1 (stereo not given)
inhibition (at 10 µM unless noted): 8.1% (inactive)

CCOc1ccc(CN2CCN(CCCc3ccccc3)C(CCO)C2)cc1 (stereo not given)
inhibition (at 10 µM unless noted): 28.9% (inactive)

CCn1ccnc1CN(C)C(=O)c1cc(COc2ccc(Cl)cc2OC)on1
inhibition (at 10 µM unless noted): -9.7% (inactive)

CC(C)(C)c1ccc(/C=C/C(=O)NCCCn2ccnc2)cc1
inhibition (at 10 µM unless noted): 1.5% (inactive)

COc1ccc(F)c(-c2nc(CN3CCC(c4ccccc4)CC3)c(C)o2)c1
inhibition (at 10 µM unless noted): 13.2% (inactive)

CCOc1ccccc1-c1cc(C(=O)N2CCOCC2)c2ccccc2n1
inhibition (at 10 µM unless noted): 0.7% (inactive)

CCOc1ccccc1-c1nc(CN2CCC(C(=O)N3CCOCC3)CC2)c(C)o1
inhibition (at 10 µM unless noted): 29% (active)

CCOc1ccc(CN2CCNC(=O)C2CC(=O)NCCCC2CCCC2)cc1 (stereo not given)
inhibition (at 10 µM unless noted): 1% (inactive)

C/C(=N\NC(=O)c1cc(-c2ccc(O)cc2)nc2ccccc12)c1cccnc1
inhibition (at 10 µM unless noted): -2.6% (inactive)

CCOC(=O)CSc1nc2ccc(C)cc2n2cnnc12
inhibition (at 10 µM unless noted): 10.4% (inactive)

COc1ccc(-n2c(SCC(=O)Nc3sc4c(c3C#N)CCCC4)nnc2-c2ccc(O)cc2)cc1
inhibition (at 10 µM unless noted): 40.9% (active)

CCCc1cc(=O)[nH]c(SCC(=O)Nc2sc3c(c2C#N)CCCC3)n1
inhibition (at 10 µM unless noted): 9.4% (inactive)

N#Cc1c(NC(=O)CSc2nc3ccccc3c(=O)n2Cc2ccco2)sc2c1CCCC2
inhibition (at 10 µM unless noted): 20.7% (inactive)

COc1ccc(C(=O)NCC(=O)N/N=C/c2cccnc2)cc1
inhibition (at 10 µM unless noted): -23.5% (inactive)

CC(C)[C@@H]1COC(c2cccc(C3=N[C@H](C(C)C)CO3)c2)=N1
inhibition (at 10 µM unless noted): 10.4% (inactive)

COc1ccc(C(C[N+](=O)[O-])n2nc(C)cc2C)cc1 (stereo not given)
inhibition (at 10 µM unless noted): 103% (active)

COc1ccc(OCc2cn3c(C)cc(C)nc3n2)cc1
inhibition (at 10 µM unless noted): 22.5% (inactive)

COc1ccc(C(=O)CSc2nc(C)cc(C)n2)cc1[N+](=O)[O-]
inhibition (at 10 µM unless noted): -10% (inactive)

CN(Cc1cnccn1)C(=O)c1cc(COc2cccc(C(F)(F)F)c2)on1
inhibition (at 10 µM unless noted): -7.1% (inactive)

S=C(Nc1cccc(Cl)c1)Nc1ccc2c(c1)OCCO2
inhibition (at 10 µM unless noted): 2% (inactive)

CN(c1cccc(NC(=O)c2ccc(CN3CCc4ccccc4C3)cc2)c1)S(C)(=O)=O
inhibition (at 10 µM unless noted): -14.2% (inactive)

Cc1cccc(C)c1NC(=O)c1ccc(CN2CCc3ccccc3C2)cc1
inhibition (at 10 µM unless noted): 29.1% (active)

Cc1ccc(NC(=O)CN2CCc3ccccc3C2)cc1
inhibition (at 10 µM unless noted): -0.6% (inactive)

CCOC(=O)c1ccc(NC(=O)c2cccnc2)cc1
inhibition (at 10 µM unless noted): 16.3% (inactive)

S=C(Nc1ccc(Cl)cc1Cl)N1CCCC1
inhibition (at 10 µM unless noted): 11% (inactive)

O=C(CCS(=O)(=O)c1cccc2nsnc12)N1CCN(c2ccccc2F)CC1
inhibition (at 10 µM unless noted): 42.9% (active)

CCC(=O)N1CCc2cc(S(=O)(=O)CCC(=O)N3CCN(c4ccccc4F)CC3)ccc21
inhibition (at 10 µM unless noted): 32% (inactive)

O=C(CCCNS(=O)(=O)c1cccc2nsnc12)NCCN1CCN(c2ccccc2F)CC1
inhibition (at 10 µM unless noted): 8.8% (inactive)

CN(C(=O)c1cc2c(=O)n3ccccc3nc2s1)C1CCCCC1
inhibition (at 10 µM unless noted): 4.6% (inactive)

CC(=O)NCCNC(=O)c1cc(-c2cccc3ccccc23)nc2ccccc12
inhibition (at 10 µM unless noted): 0.4% (inactive)

C=CCOc1cccc(C2C(C(=O)c3ccc(C)o3)=C(O)C(=O)N2CCCn2ccnc2)c1 (stereo not given)
inhibition (at 10 µM unless noted): 13.4% (inactive)

O=C(CNC(=O)c1ccc(F)cc1)c1ccccc1
inhibition (at 10 µM unless noted): 3.2% (inactive)

O=C(C1CCC(=O)N(C2CC2)C1)N1CCN(c2ccc(Cl)cc2)CC1 (stereo not given)
inhibition (at 10 µM unless noted): 26.5% (active)

O=C(C1CC(=O)N(C2CCCCC2)C1)N1CCN(c2ccccc2)CC1 (stereo not given)
inhibition (at 10 µM unless noted): 4.2% (inactive)

O=C(NCc1cccc(Cl)c1)C1CCC(=O)N(C2CC2)C1 (stereo not given)
inhibition (at 10 µM unless noted): 15.1% (inactive)

O=C(NCc1ccccc1)C(=O)NCC1OCCN1S(=O)(=O)c1ccc(Br)cc1 (stereo not given)
inhibition (at 10 µM unless noted): 8% (inactive)

Nc1nc(Nc2ccccc2)nc(NCCO)c1[N+](=O)[O-]
inhibition (at 10 µM unless noted): 2.9% (inactive)

CN(C)c1nc(Nc2ccc(Cl)c(Cl)c2)nc(N(C)C)n1
inhibition (at 10 µM unless noted): 14.2% (inactive)

OCCNc1nc(Nc2ccc(Cl)c(Cl)c2)nc2ccccc12
inhibition (at 10 µM unless noted): 31.9% (active)

O=S(=O)(NC1CC2CCC1C2)c1ccc(Cl)cc1 (stereo not given)
inhibition (at 10 µM unless noted): -6% (inactive)

Cc1ccc2c(C)c(C(=O)N3CCN(c4ccncc4)CC3)oc2c1C
inhibition (at 10 µM unless noted): 12.6% (inactive)

COc1cc(CN2CCCC(C(=O)c3ccc(SC)cc3)C2)cc(Cl)c1O (stereo not given)
inhibition (at 10 µM unless noted): 19.3% (inactive)

COc1ccc(S(=O)(=O)N2CCN(C)CC2)c(C)c1
inhibition (at 10 µM unless noted): 26.4% (inactive)

COc1ccc(C)cc1Nc1n[n+](-c2ccccc2)c(-c2cccc(Cl)c2Cl)s1
inhibition (at 10 µM unless noted): 19.6% (inactive)

CCOC(=O)/C(C#N)=C/c1ccc(N2CCCCC2)cc1
inhibition (at 10 µM unless noted): 6.6% (inactive)

Cc1ccccc1C(=O)Nc1ccc(N2CCCCCC2)cc1
inhibition (at 10 µM unless noted): 1.4% (inactive)

O=C1C=CC(=O)N1c1ccc(N2CCCCC2)cc1
inhibition (at 10 µM): 45.6% (active) | inhibition (triplicate retest, at 20 µM): 114%

CCOc1c2ccc(C(=O)NCc3ccc(OC(F)(F)F)cc3)cc2nn1C
inhibition (at 10 µM unless noted): 14.9% (inactive)

CCOc1c2ccc(C(=O)NCc3ccc4c(c3)OCO4)cc2nn1C
inhibition (at 10 µM unless noted): 30.5% (inactive)

CCCn1nc2cc(C(=O)NCc3ccccc3)ccc2c1OCC
inhibition (at 10 µM unless noted): 34.5% (active)
